Reference: PubChem BioAssay (NCATS)
Results filed as inconclusive are left out. Calls of active or inactive are those of the source. Unless noted, calls come from the whole dose curve; as a rule, active = well fitted curve in either direction with a large enough effect (not every such curve was filed as active); inconclusive = small, poorly fitted or top-dose-only effect, or another doubt; inactive = flat fitted curve, though single readings scatter.

Experiments:
[1] = biological target: Lysosomal acid glucosylceramidase (Homo sapiens) (UniProt P04062); experiment: Glucocerebrosidase-p2 (AID 348; in the data active = potency below about 10 µM; note: potency is the fitted concentration of half-maximal effect); conditions: purified GBA, blue fluorogenic substrate, 40 min
Sequence of Lysosomal acid glucosylceramidase (Homo sapiens) (P04062 whole entry, looked up): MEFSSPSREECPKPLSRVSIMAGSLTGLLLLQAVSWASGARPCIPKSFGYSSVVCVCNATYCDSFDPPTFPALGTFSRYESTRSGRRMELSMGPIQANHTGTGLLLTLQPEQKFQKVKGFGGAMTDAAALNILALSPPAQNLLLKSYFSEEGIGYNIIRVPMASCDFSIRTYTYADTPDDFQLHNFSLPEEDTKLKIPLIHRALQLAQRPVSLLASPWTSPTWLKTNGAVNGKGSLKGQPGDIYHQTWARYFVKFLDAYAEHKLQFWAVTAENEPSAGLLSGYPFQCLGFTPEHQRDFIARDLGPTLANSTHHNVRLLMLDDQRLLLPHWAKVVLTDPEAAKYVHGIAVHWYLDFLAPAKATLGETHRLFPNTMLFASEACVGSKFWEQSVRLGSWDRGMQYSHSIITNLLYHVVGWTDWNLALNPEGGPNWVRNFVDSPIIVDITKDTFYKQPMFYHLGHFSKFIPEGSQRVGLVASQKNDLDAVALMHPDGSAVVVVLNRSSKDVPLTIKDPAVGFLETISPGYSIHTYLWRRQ
Method in brief: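 Compounds titrated from 0.6 nM upwards against 0.2 nM enzyme in pH 5.9 citric acid/KH2PO4, taurocholate, tween-20; blue fluorogenic substrate 80 uM, 40 min room temperature, stopped and read Ex 365/Em 440 for AC50.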

[2] = AP1 Signaling Pathway (AID 357); conditions: ME-180 AP-1-bla reporter, EGF-induced, beta-lactamase ratio, 5 h; at 7.69 µM (top of the series) unless noted;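 note: ME-180 reporter cells stimulated with EGF at its EC50 level; % is set by controls: 0 for no effect and ±100 for the full control effect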
Method in brief: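 A ratiometric CCF4 readout (405 nm excitation; 460 and 530 nm emission) quantified AP-1-driven beta-lactamase in ME-180 cells after 5 h with compound and EC50 EGF; AC50 values were derived for activators and inhibitors.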

[3] = biological target: Cytochrome P450 1A2 (Homo sapiens) (UniProt P05177); experiment: p450-cyp1a2 (AID 410; calls by dose curve; note: potency is the fitted concentration of half-maximal effect;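 for activity change, negative = inhibition: -100% = full effect of reference inhibitor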); conditions: recombinant CYP1A2, luciferin-ME demethylation, luminescence; series mostly up to 57 µM
Sequence of Cytochrome P450 1A2 (Homo sapiens) (P05177 whole entry, looked up): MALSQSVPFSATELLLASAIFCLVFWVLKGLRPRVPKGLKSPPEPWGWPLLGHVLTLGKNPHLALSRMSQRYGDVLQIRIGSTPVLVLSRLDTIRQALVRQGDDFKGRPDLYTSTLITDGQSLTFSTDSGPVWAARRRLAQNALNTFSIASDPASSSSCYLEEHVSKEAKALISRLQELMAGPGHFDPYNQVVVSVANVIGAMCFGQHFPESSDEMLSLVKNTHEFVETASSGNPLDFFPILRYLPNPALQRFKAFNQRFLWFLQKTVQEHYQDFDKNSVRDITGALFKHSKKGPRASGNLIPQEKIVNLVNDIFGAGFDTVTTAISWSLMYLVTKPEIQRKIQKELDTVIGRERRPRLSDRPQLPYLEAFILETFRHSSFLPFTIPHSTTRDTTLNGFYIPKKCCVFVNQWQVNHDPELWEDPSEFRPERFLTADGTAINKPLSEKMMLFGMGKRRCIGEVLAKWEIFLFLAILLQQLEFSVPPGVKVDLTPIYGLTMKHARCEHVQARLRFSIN
Method in brief: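 Inhibition was calculated relative to 57 uM furafylline (full inhibition). The reaction used human CYP1A2 at 20nM with Luciferin-ME at its Km, 100uM, driven by an NADPH-regenerating system for 60 min at room temperature.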

[4] = NFAT Signaling Pathway (AID 444); conditions: Jurkat NFAT-bla M1, carbachol, beta-lactamase ratio, 5 h; at 7.69 µM (top of the series) unless noted;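 note: carbachol stimulus at about its EC50 of 1 µM final; % is set by controls: 0 for no effect and ±100 for the full control effect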
Method in brief: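 Jurkat cells carrying an NFAT-driven β-lactamase reporter and co-transfected muscarinic M1 receptor were treated with compound plus carbachol (1 uM final, an EC50 level) for 5 h at 37 °C. CCF4 loading followed for 1 h at RT; 460/530 nm ratio gave %activity.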

[5] = Stat Signaling Pathway (AID 446); conditions: ME-180 SIE beta-lactamase reporter, IL-6 stimulated, 5 h; at 7.69 µM (top of the series) unless noted;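 note: ME-180 cervical cancer cells given 40 pM IL-6 alongside compound; SIE-controlled beta-lactamase reporter measured as 460/530 nm FRET emission ratio; % is set by controls: 0 for no effect and ±100 for the full control effect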
Method in brief: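 Screening format detects activators and inhibitors alike: ME-180 SIE-bla cells stimulated at 40 pM IL-6 for 5 hrs with compound, then dual-emission beta-lactamase read at 405 nm excitation.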

[6] = biological target: Glucocorticoid receptor (Homo sapiens) (UniProt P04150); experiment: GR-EFC Redistribution (AID 451; calls by dose curve; note: potency is the fitted concentration of half-maximal effect); conditions: CHO-K1 GR-EFC translocation, beta-gal luminescence, 2 h
Sequence of Glucocorticoid receptor (Homo sapiens) (P04150 whole entry, looked up, the tested form may be a part): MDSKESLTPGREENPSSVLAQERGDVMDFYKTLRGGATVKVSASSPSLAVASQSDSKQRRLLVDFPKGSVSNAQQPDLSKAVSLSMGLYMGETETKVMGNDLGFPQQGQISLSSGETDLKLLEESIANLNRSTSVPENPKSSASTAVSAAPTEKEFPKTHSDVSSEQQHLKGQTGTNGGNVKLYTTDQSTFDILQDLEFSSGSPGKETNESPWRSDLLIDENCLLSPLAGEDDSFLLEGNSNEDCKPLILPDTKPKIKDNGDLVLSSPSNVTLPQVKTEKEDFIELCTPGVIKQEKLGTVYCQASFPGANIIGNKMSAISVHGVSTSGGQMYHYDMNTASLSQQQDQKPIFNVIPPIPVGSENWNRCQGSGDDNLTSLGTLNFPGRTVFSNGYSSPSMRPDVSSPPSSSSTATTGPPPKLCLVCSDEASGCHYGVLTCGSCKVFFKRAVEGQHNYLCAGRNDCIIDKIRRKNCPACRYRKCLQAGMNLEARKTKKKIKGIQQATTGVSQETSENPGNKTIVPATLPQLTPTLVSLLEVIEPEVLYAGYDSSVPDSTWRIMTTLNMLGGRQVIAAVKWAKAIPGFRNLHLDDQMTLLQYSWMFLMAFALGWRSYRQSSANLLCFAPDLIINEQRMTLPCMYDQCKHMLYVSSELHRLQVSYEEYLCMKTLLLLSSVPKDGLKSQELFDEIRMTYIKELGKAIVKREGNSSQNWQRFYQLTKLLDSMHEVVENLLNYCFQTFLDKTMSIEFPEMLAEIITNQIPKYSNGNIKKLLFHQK
Method in brief: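 CHO-K1 cells stably expressing nuclear-localized β-gal enzyme acceptor and GR fused C-terminally to the enzyme donor fragment; ligand-driven nuclear translocation restores β-gal by complementation. Compounds titrated up to 46 uM final, 2 h at 37 °C; luminescence read.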

[7] = biological target: Mitogen-activated protein kinase 10 (Mus musculus) (UniProt Q61831); experiment: JNK3 AlphaScreen Assay (AID 530); conditions: JNK3 lysate, c-Jun phosphorylation; series mostly up to 57.1 µM;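 note: kinase came from lysate of stimulated human HepG2 cells; signal reports phosphorylation of biotinylated GST-cJun 1-79 at Ser73 with 10 µM ATP; % is set by controls: 0 for no effect and ±100 for the full control effect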
Method in brief: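 JNK3 came from HepG2 lysates pre-activated with IL-1beta and TNF-alpha and phosphorylated biotinylated GST-cJun (1-79) at 10 uM ATP, pH 7.6, room temperature. Compounds were titrated. AlphaScreen signal used anti-phospho-cJun (Ser73) antibody.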

[8] = biological target: 3',5'-cyclic-AMP phosphodiesterase 4B (Homo sapiens) (UniProt Q07343); experiment: qHTS Assay for Inhibitors of PDE-IV (AID 607; active = well fitted activation curve with a large enough effect in the main read-out, with a control signal flat, not every such curve was filed as active; note: % of control where 0% means no effect); conditions: HEK293 ACTOne CNG channel cells, membrane potential fluorescence; series mostly up to 22.9 µM
Sequence of 3',5'-cyclic-AMP phosphodiesterase 4B (Homo sapiens) (Q07343 whole entry, looked up): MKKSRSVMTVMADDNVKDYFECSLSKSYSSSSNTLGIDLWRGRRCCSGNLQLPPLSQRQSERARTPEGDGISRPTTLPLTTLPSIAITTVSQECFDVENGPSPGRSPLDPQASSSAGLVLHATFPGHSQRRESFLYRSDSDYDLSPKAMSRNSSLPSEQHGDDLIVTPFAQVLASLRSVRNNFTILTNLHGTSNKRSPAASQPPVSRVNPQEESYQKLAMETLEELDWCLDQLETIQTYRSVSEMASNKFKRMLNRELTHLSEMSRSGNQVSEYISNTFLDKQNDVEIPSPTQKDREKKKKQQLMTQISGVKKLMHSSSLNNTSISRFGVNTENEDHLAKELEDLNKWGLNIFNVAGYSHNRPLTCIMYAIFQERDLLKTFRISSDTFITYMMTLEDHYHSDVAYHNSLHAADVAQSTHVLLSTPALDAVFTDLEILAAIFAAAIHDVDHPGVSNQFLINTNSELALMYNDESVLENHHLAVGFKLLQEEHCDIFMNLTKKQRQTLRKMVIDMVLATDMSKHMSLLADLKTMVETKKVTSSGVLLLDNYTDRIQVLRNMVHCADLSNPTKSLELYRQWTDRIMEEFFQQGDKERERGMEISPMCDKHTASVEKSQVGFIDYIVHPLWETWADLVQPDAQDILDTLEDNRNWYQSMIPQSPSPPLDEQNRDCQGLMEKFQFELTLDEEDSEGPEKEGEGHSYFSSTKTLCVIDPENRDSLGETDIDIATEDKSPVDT
Method in brief: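 The readout is membrane depolarisation from a cAMP-sensing CNG channel, detected with a potential dye at ex 535/em 590. Cells were HEK293-derived (endogenous PDE-IV) at 1000 cells/well, titrated up to 22.9 uM final.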

[9] = biological target: Cytochrome P450 2C9 (Homo sapiens) (UniProt P11712); experiment: qHTS Assay for Inhibitors and Substrates of Cytochrome P450 2C9 (AID 883; active = well fitted curve in the direction sought with a large enough effect; an effect the other way counts as inactive or inconclusive; note: % is set by controls: 0 for no effect and ±100 for the full control effect; nearly all actives have a fitted effect of over 60% in size); conditions: recombinant CYP2C9, luciferin-H luminescence, 60 min; series mostly up to 57.1 µM
Sequence of Cytochrome P450 2C9 (Homo sapiens) (P11712 whole entry, looked up): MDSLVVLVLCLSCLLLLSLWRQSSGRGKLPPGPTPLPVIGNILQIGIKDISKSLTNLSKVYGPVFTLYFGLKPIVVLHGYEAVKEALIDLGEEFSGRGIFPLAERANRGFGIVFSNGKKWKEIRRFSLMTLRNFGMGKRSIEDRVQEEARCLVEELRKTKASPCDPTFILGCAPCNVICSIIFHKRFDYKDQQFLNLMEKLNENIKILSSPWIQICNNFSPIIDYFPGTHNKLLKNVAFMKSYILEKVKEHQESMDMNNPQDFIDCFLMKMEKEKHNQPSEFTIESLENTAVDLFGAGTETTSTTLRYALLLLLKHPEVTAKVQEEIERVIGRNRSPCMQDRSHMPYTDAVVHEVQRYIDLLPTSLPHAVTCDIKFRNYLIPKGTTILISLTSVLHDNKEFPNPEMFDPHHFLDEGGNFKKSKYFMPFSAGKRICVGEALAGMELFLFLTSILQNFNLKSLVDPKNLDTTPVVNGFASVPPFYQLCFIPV
Method in brief: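 Human CYP2C9 (10nM) hydroxylated Luciferin-H (100uM, at its KM) to luciferin in 25mM KPO4. Compound was preincubated 10 min at 37C, then NADPH regeneration started a 60 min reaction at 37C. Luminescence was read after detection reagent, normalized to 57uM sulphaphenazole.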

[10] = biological target: Cytochrome P450 3A4 (Homo sapiens) (UniProt P08684); experiment: qHTS Assay for Inhibitors and Substrates of Cytochrome P450 3A4 (AID 884; active = well fitted curve in the direction sought with a large enough effect; an effect the other way counts as inactive or inconclusive; note: nearly all actives have a fitted effect of over 50% in size; note: potency is the fitted concentration of half-maximal effect); conditions: recombinant CYP3A4, Luciferin-PPXE luminescence; series mostly up to 57.1 µM
Sequence of Cytochrome P450 3A4 (Homo sapiens) (P08684 whole entry, looked up): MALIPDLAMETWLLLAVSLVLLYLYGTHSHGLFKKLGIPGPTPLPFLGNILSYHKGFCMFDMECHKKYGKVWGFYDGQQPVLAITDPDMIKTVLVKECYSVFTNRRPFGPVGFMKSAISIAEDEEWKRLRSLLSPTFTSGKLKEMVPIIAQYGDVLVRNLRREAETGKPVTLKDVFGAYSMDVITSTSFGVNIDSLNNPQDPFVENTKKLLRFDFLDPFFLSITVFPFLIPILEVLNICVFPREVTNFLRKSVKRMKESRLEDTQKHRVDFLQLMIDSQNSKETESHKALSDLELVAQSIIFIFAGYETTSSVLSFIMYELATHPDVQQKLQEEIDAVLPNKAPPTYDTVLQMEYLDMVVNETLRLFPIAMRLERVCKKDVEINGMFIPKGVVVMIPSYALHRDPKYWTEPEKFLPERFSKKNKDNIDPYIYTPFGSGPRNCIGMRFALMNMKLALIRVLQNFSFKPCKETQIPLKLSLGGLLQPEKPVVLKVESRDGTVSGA
Method in brief: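 20 nM human CYP3A4 with 25 uM Luciferin-PPXE (at KM) in 200 mM KPO4, preincubated 10 min with compound; NADPH regeneration started a 60 min RT reaction. Luciferin detected by luminescence, normalized to 57 uM ketoconazole as full inhibition.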

[11] = qHTS Assay for Identification of Small Molecule Agonists for Hypoxia Response Element Signaling Pathway (AID 914; active = well fitted activation curve with a large enough effect in the signal ratio, with a control signal flat, not every such curve was filed as active; the % refers to the signal ratio; note: % of control where 0% means no effect); conditions: ME-180 (cervical carcinoma) HRE-bla reporter, beta-lactamase ratio, CoCl2, 17 h; activation: stronger effect = higher value
Method in brief: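 Reporter activity (beta-lactamase, CCF4 460nm/530nm ratio) in HRE-bla ME-180 cells is recorded after 17 h compound exposure with EC50 CoCl2 at 37 degrees Celsius. AC50 values come from titration data.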

[12] = qHTS Assay for Lipid Storage Modulators (AID 1519; calls by dose curve); conditions: Drosophila S3 cells, BODIPY lipid droplet/cell ratio, laser cytometry, cells loaded with oleic acid; for activity change, negative = inhibition: at 57.5 µM (top of the series)
Method in brief: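 Cells seeded at 5,000 per well were treated with compounds over a concentration series and loaded with oleic acid (400 uM, as added). Lipid droplet fluorescence (488 nm excitation, 500-530 nm channel) was read by laser-scanning cytometry and normalized to 20 uM Triacsin C.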

[13] = Primary qHTS for small molecule stabilizers of the endoplasmic reticulum resident proteome: Secreted ER Calcium Modulated Protein (SERCaMP) assay (AID 1508630; active = well fitted curve in the direction sought with a large enough effect; an effect the other way counts as inactive or inconclusive; note: % is set by controls: 0 for no effect and ±100 for the full control effect); conditions: SH-SY5Y GLuc-SERCaMP (Gaussia luciferase released on ER calcium loss) secretion, thapsigargin, luminescence; series mostly up to 38.4 µM
Method in brief: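 GLuc-SERCaMP-expressing SH-SY5Y cells, pretreated 16 h with compound, are challenged with thapsigargin to empty ER calcium stores; after 4 h, coelenterazine is added directly to the medium and luminescence is imaged.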

[14] = biological target: Cytochrome P450 3A4 (Homo sapiens) (UniProt P08684); experiment: qHTS Assay for Activators of Cytochrome P450 3A4 (AID 885; active = well fitted curve in the direction sought with a large enough effect; an effect the other way counts as inactive or inconclusive; note: nearly all actives have a fitted effect of over 65% in size; note: potency is the fitted concentration of half-maximal effect); conditions: recombinant CYP3A4, Luciferin-PPXE luminescence, 60 min; series mostly up to 57.1 µM
Method in brief: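 Steps: enzyme/substrate mix dispensed; compound added, 10 min RT; NADPH regeneration solution added, 60 min RT; luciferin detection buffer stops reaction; 20 min later luminescence measured.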

[15] = measured here: cell count channel max response
[16] = measured here: lipid channel max response

SMILES	Potency [1]	activity change, negative = inhibition [2]	Potency [3]	activity change, negative = inhibition [4]	activity, negative = inhibition [5]	Potency [6]	outcome [7]	Potency [8]	Potency [9]	Potency [10]	activation [11]	activity change, negative = inhibition [12]	max response [12, 15]	max response [12, 16]	Potency [13]	Potency [14]
CC(C)NC(=O)N1CCC2(CC1)CCN(C(=O)c1cc(C(F)(F)F)cc(C(F)(F)F)c1)CC2	> 11.4 µM (inactive)	-12% (inactive)	inactive	25.7% (inactive)	-9.32% (inactive)	> 46 µM (inactive)	inactive	inactive	inactive	inactive	9.62% (inactive)	-0.11% (inactive)	-8.79%	-7.75%	inactive	
O=C(c1cnccn1)N1CCC[C@@]2(CCN(c3ccccc3)C2)C1	> 11.4 µM (inactive)	-15.8% (inactive)	15.8 µM (active)	-3.48% (inactive)	-3.78% (inactive)	> 46 µM (inactive)	inactive	inactive		7.94 µM (active)		-0.338% (inactive)	17%	18.8%	inactive	inactive
CS(=O)(=O)N1CCC2(CCN(Cc3ccncc3)CC2)CC1	> 11.4 µM (inactive)	-1.98% (inactive)	inactive	-4.26% (inactive)	10.3% (inactive)	> 46 µM (inactive)	inactive	inactive				5.08% (inactive)	9.75%	18.4%	inactive	inactive
FC(F)(F)c1cc(CN2CCCC3(CCNCC3)C2)cc(C(F)(F)F)c1	> 11.4 µM (inactive)	2.64% (inactive)	inactive	-4.7% (inactive)	1.59% (inactive)	> 46 µM (inactive)	inactive	inactive		7.94 µM (active)		0.357% (inactive)	-0.613%	2.14%	inactive	inactive
COC(=O)N1CCC2(CCN(Cc3nccs3)CC2)CC1	> 11.4 µM (inactive)	-10.7% (inactive)	inactive	-25.8% (inactive)	0.339% (inactive)	> 46 µM (inactive)	inactive	inactive		inactive		2.86% (inactive)	6.91%	13.2%	inactive	
CC(=O)N1CCC2(CC1)CN(C(c1ccccc1)c1ccccc1)C2	> 11.4 µM (inactive)	14.1% (inactive)	inactive	-5.45% (inactive)	-8.55% (inactive)	> 46 µM (inactive)	inactive	inactive				1.46% (inactive)	13.6%	21%	inactive	15.8 µM (active)
O=C(c1cccc(F)c1)N1CCC2(CC1)CCN(c1cccc(-c3ccccc3)c1)CC2	> 11.4 µM (inactive)	-4.91% (inactive)	20 µM (active)	4.3% (inactive)	-10.4% (inactive)	> 46 µM (inactive)	inactive	inactive		inactive		-5.71% (inactive)	-11.6%	-13.5%	inactive	5.01 µM (active)
CC(=O)N1CCC2(CCCN(C(=O)Nc3cccc(F)c3)C2)CC1	> 11.4 µM (inactive)	-2.22% (inactive)	inactive	13.9% (inactive)	-6.7% (inactive)	> 46 µM (inactive)	inactive	inactive				-0.823% (inactive)	-12.4%	-13.5%	inactive	inactive
O=C(Nc1ccccc1)N1CC[C@@]2(CCCN(C(=O)c3cnccn3)C2)C1	> 11.4 µM (inactive)	6.39% (inactive)	inactive	7.42% (inactive)	-0.789% (inactive)	> 46 µM (inactive)	inactive	inactive				1.67% (inactive)	12.8%	16%	inactive	inactive
Cn1cccc1C(=O)N1CCC[C@@]2(CCN(c3ccncc3)C2)C1	> 11.4 µM (inactive)	-2.65% (inactive)	12.6 µM (active)	-12.6% (inactive)	7.16% (inactive)	> 46 µM (inactive)	inactive	inactive				-3.31% (inactive)	-3.32%	-4.8%	inactive	inactive
COc1ccc(NC(=O)N2CC[C@@]3(CCCN(C(=O)c4csnn4)C3)C2)cc1	> 11.4 µM (inactive)	-1.53% (inactive)	inactive	17.4% (inactive)	7.84% (inactive)	> 46 µM (inactive)	inactive	inactive				5.36% (inactive)	14.7%	23.5%	inactive	inactive
COc1ccc(NC(=O)N2CCCC3(CCN(C(=O)c4cnccn4)CC3)C2)cc1	> 11.4 µM (inactive)	-0.971% (inactive)	inactive	1.32% (inactive)	-7.92% (inactive)	> 46 µM (inactive)	inactive	inactive				4.77% (inactive)	1.78%	8.5%	inactive	inactive
COc1ccc(NC(=O)N2CC3(CCN(C(=O)c4ccc(OC)cc4)CC3)C2)cc1	> 11.4 µM (inactive)	-11.7% (inactive)	inactive	16.6% (inactive)	-5.3% (inactive)	> 46 µM (inactive)	inactive	inactive				3.98% (inactive)	12.3%	17.6%	inactive	inactive
